Experimental data as given in PubChem BioAssay AID652104 (National Center for Advancing Translational Sciences (NCATS), 2013).
About 7,200 (1.8%) of roughly 410,000 compounds were called active. Another 7% or so got no clear call; they are omitted. Calls follow the shape of the dose curve; as a rule, active = well fitted activation curve with a large enough effect; inconclusive = small, poorly fitted or top-dose-only effect, or another doubt; inactive = no such curve, though single readings can be large or run the other way. Shown is part of a subset that was picked to be rich in actives.

Assay: qHTS of TDP-43 Inhibitors; also: nearly all actives have a fitted effect of over 50% in size; as to Growth rescue (activation): % of control where 0% means no effect
Settings: TDP-43 expressing yeast growth rescue, BacTiter-Glo, 24 h; series mostly up to 46.1 µM
Method in brief: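 Growth rescue of TDP-43-toxic yeast measured as ATP luminescence (BacTiter-Glo). Cells grown to mid-log in raffinose, induced in galactose at OD600=0.02, exposed to compound 24 hr at 30 deg C.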
Potency is read from the fitted curve at half-maximal effect.

Potency, active:
COc1ccccc1N1CCN(C(=O)c2cc3c(-c4ccc(Cl)cc4)nn(C)c3s2)CC1 35.5 µM
COc1ccc2c(c1)CC[C@@H]1[C@@H]2CC[C@]2(C)C(=O)CC[C@@H]12 12.6 µM
O=C(CO/N=C/c1ccccc1O)NNC(=O)c1ccccc1Cl 3.16 µM
Cc1ccc(Cl)cc1N(C)C(=O)C1CCCN(c2ncnc3onc(-c4ccc(F)cc4)c23)C1 (stereo unspecified) 35.5 µM
CCOc1ccc(N(Cc2ccccc2)C(=O)c2nc(S(C)(=O)=O)ncc2Cl)cc1 17.8 µM
CCOC(=O)Cc1csc(SCC(=O)NC(C)C23CC4CC(CC(C4)C2)C3)n1 (stereo unspecified) 22.4 µM
Cc1nc(Cl)cc(N/N=C/c2ccccc2)n1 7.94 µM
COc1ccccc1CNC(=O)c1cc(-c2cc(F)ccc2OC)n[nH]1 22.4 µM
COc1ccccc1-c1nnc(NC(=O)c2ccc3ncsc3c2)o1 11.2 µM
CCc1noc(C)c1C(=O)Nc1nc(-c2ccccc2)cs1 11.2 µM
CCCn1c2ccccc2c2cnn(CC(=O)N(C)c3ccccc3CC)c(=O)c21 28.2 µM
CC(C)c1cccc(-c2csc(C(O)c3ccccc3)n2)c1 (stereo unspecified) 17.8 µM
CC1CCN(c2oc(-c3ccccc3F)nc2C#N)CC1 15.8 µM
COC(=O)N/N=C/c1ccc(-c2ccc(Cl)c(Cl)c2)o1 12.6 µM
CC1CCN(C(=O)c2ccc(S(=O)(=O)Cc3cc(F)ccc3F)c([N+](=O)[O-])c2)CC1 11.2 µM
CCCCCCCCCCCCN1C(=O)CSC1c1cccnc1 (stereo unspecified) 20 µM
CC(=O)OC1=C(C(C)=O)N(Cc2ccccc2)S(=O)(=O)c2ccccc21 35.5 µM
Clc1cccc(Cc2c(-c3cccc(Cl)c3)nc3ccc(Cl)cn23)c1 12.6 µM
CC(C)C1C(=O)N(Cc2cn(CCC3OCCO3)nn2)CCS(=O)(=O)N1Cc1ccc(-c2ccccc2C(F)(F)F)cc1 (stereo unspecified) 35.5 µM
COc1ccc(Nc2nc(NCc3ccco3)nc(N/N=C/c3ccccc3Cl)n2)cc1 17.8 µM

Potency, inactive:
Cc1ccc(-n2c3nc(=O)[nH]c(=O)c-3cc3c(Cl)cccc32)cc1
O=C(CSc1nc(Nc2ccc(F)c(F)c2)c2ccccc2n1)c1ccc(Cl)cc1
CCOc1ccccc1NC(=O)C1CCCN(S(=O)(=O)c2cn(C)cn2)C1 (stereo unspecified)
CCCn1c(=N)n(CC(O)COc2ccccc2OC)c2ccccc21 (stereo unspecified)
COc1cc(NC(=O)c2nn(-c3ccc(C)cc3)c(=O)c3c2c2ccccc2n3C)cc(OC)c1OC
Cc1ccc2oc(=O)c3cnn(CC(=O)N4CCN(c5cccc(Cl)c5)CC4)c3c2c1
CCNS(=O)(=O)c1cc(-c2nnc(Nc3cccc(C(F)(F)F)c3)c3ccccc23)ccc1C
CCCCn1c(CNC(=O)C23CC4CC(CC(C4)C2)C3)nnc1SCC(=O)Nc1ccc(C)cc1
CCCN(CCC)c1ccc(C(O)c2nnc(-c3ccccc3)o2)cc1 (stereo unspecified)
CCOC(=O)Cn1c(=O)n(C2CCCCC2)c2nc(-c3cccc(OC)c3)nc(C(N)=O)c21
Cc1ccc(CSc2nc3ccsc3c(=O)n2CCC(C)C)cc1
COc1ccc(NC(=O)c2cc([N+](=O)[O-])ccc2NC(=O)CNC2CCCCC2C)c(OC)c1 (stereo unspecified)
CCOc1ccccc1CNC(=O)c1ccc2c(c1)nc1n2CCC(C)C1 (stereo unspecified)
O=C(CCn1c(=O)c2sccc2n(Cc2ccc(F)cc2)c1=O)NCc1ccc2c(c1)OCO2
COc1ccc(CNC(=O)CSCc2nc(-c3ccccc3F)oc2C)cc1
CCn1c(CN2C(=O)CSc3ccccc32)n[nH]c1=S
O=S(=O)(NCCc1ccccc1)c1ccccc1
CCOc1ccc(CCNC(=O)Cn2nc(CC)n3c(cc4sc(CC)cc43)c2=O)cc1OCC
CC1Cc2nc(SCC(=O)Nc3ccccc3F)n(C)c(=O)c2S1 (stereo unspecified)
Cc1ccc(CNC(=O)c2c(O)nc3c(C)cccn3c2=O)cc1
CC1Cc2cc(S(=O)(=O)CCC(=O)NCc3ccc(Cl)cc3)ccc2N1C(=O)C1CC1 (stereo unspecified)
COc1cc(NC(=O)CSc2nc3nc(C)c(Cc4ccc(C)cc4)c(C)n3n2)cc(OC)c1OC
Cc1ccc2cccc(NC(=O)C(C)Oc3ccc(C)c(C)c3)c2n1 (stereo unspecified)
CCC(C(=O)Nc1cccc(-c2nc3cccnc3s2)c1C)c1ccccc1 (stereo unspecified)
CCn1c(SCC(=O)Nc2ccc3c(c2)OCCO3)nc2c(c1=O)SC(C)C2 (stereo unspecified)
COc1cccc(CN2CCc3nc(SCC(=O)Nc4ccccc4)[nH]c(=O)c3C2)c1
COc1ccc(-c2ccc(C(=O)NCCN3CCOCC3)c3occc23)c(C)c1
Cc1nnc(SCC(=O)NCCOc2ccc(Cl)cc2)n1-c1ccccc1
CCOc1ccc(NC(=O)c2cc(S(=O)(=O)N3CCCC3)c[nH]2)cc1
CC(C)OCCCn1c(SCC(=O)c2ccccc2)nc2c(sc3ccccc32)c1=O
CCOC(=O)c1ccc(NC(=O)c2ncn(-c3ccccc3)n2)cc1
Cc1n[nH]c(C)c1S(=O)(=O)N1CCCC(C(=O)NCC2COc3ccccc3O2)C1 (stereo unspecified)
CCOc1ccc(N(CC)C(=O)c2noc3c2COc2ccc(C)cc2-3)cc1
Cc1cc2oc(C(=O)N(Cc3ccc(Cl)cc3)Cc3ccco3)c(C)c2cc1Cl
N#C/C(=C\c1ccccc1F)c1nc2ccccc2c(=O)[nH]1
COc1ccccc1N1CCN(c2ccc([N+](=O)[O-])nc2)CC1
Nc1cccc(-c2cncc(N3CCN(Cc4ccccn4)CC3)n2)c1
Cc1ccc2nc3c(cc(C(=O)NC4CCCCC4)c(=N)n3C(C)C)c(=O)n2c1
Fc1ccc(-c2nc(Nc3cccc(Cl)c3)nc3c2COc2ccccc2-3)cc1
O=C(Nc1nnc(S(=O)(=O)N2CCCc3ccccc32)s1)c1cccc(F)c1
Cc1cc(/C=N/NC(N)=O)c(C)n1C1CCCCC1
Nc1c(C(=O)c2cccs2)sc2nsc(SCCN3CCCCC3)c12
O=C(NC1Cc2ccccc2C1)c1cc(COc2cccc(C(F)(F)F)c2)on1
CC(C)c1ccc(NC(=O)Cn2nnc(C(=O)NCCc3ccccc3)c2N)cc1
CSCc1cc(N(C)C)nc(SCc2ccc(Cl)cc2Cl)n1
Cc1[nH]nc(-c2ccc(OCc3cnn(-c4ccccc4)c3)cc2O)c1Oc1ccc(Cl)cc1
O=C(COC(=O)COc1cccc(F)c1)NCC1CCCCC1
CC1C(=O)N(Cc2cn(Cc3ccco3)nn2)CCS(=O)(=O)N1Cc1ccc(-c2cccc(CO)c2)cc1 (stereo unspecified)
Nc1c(Cl)cc(-c2csc(N3CCCC3c3nc4cc(Cl)c(Cl)cc4n3CCOCCO)n2)cc1Cl (stereo unspecified)
CCOC(=O)Cc1csc(SCC(=O)Nc2ccc(C)cc2F)n1
CC1CCC2(CC1)N=C(c1ccccc1)C(=O)N2CC(=O)Nc1ccc(F)c(Cl)c1 (stereo unspecified)
COc1cc([N+](=O)[O-])ccc1NC(=S)N1CCN(c2ccccn2)CC1
COc1ccc(NC(=O)Cn2c(=O)cc(C)c3c(C)nn(-c4cccc(Cl)c4C)c32)cc1OC
Cc1ccc(CCNC(=O)c2ccc(CS(=O)(=O)Cc3cccc(C)c3)o2)cc1
Cc1ccc(CNC(=O)CCc2c(C)nc3nc(CNC(=O)OC(C)(C)C)nn3c2C)cc1
CCc1ccccc1N1CC(c2nc3ccccc3n2CCCCOc2ccccc2)CC1=O (stereo unspecified)
O=C(c1cnn(-c2ccc(Cl)cc2)c1)c1ccccc1O
CCn1c(CNS(=O)(=O)c2ccc(Cl)cc2)n[nH]c1=S
O=C1OCC2=C1C(c1ccc(Cl)cc1)c1cc3c(cc1O2)OCO3 (stereo unspecified)
O=C(Nc1cc(-c2nc3ncccc3o2)ccc1Cl)c1ccco1
N/C(Cc1ccc([N+](=O)[O-])cc1)=N\OC(=O)COc1ccc2ccccc2c1
CCn1c(COc2ccccc2)nnc1SCC(=O)Nc1ccc2c(c1)OCCO2
Cc1ccc(C)c(N2CCN(C(=O)C3CCC(CNS(=O)(=O)c4cccs4)CC3)CC2)c1 (stereo unspecified)
COC(=O)c1ccc2nc(C3CCCCC3)c(Cc3cccc(F)c3)n2c1
C=Cc1ccc(Cn2c(C(=O)OC)cc3sc(C)cc32)cc1
Cc1ccc(Cl)cc1NC(=O)NC1COc2ccccc2C1 (stereo unspecified)
COc1cccc(C(=O)NCC(=O)OCc2cc(=O)n3ccsc3n2)c1
CCC1CCCCN1Cc1c(O)ccc2c(=O)c(Oc3ccccc3Cl)c(C(F)(F)F)oc12 (stereo unspecified)
O=C(NCc1ccc2c(c1)CCN2C(=O)c1ccccc1)c1ccccc1
Cc1ccc(-n2c(Cc3cccs3)nnc2SCC(=O)OC(C)C)cc1
CC1CCN(c2nc3ccc(C(=O)N4CCN(c5ccccc5)CC4)cc3s2)CC1
COc1cccc(C(=O)NC(=O)Nc2ccc(-c3cc(C(F)(F)F)nn3-c3ccccc3)cc2)c1
COC(=O)c1ccc(CSc2nncn2N)cc1
CCn1cc(C(=O)N2CCN(c3cc(Cl)ccc3C)CC2)c(=O)c2cc(S(=O)(=O)N3CCCC3)ccc21
O=C(Nc1ccc(C(=O)OCc2cc(=O)n3nc(C4CC4)sc3n2)cc1)c1ccc(F)cc1
Cc1ccccc1OCc1nc2c3cnn(-c4ccccc4F)c3ncn2n1
Cc1cc2c(cc1C)C(c1cccc(OC(C)C)c1)CC(=O)N2 (stereo unspecified)

Growth rescue (activation), inactive:
CSc1nc(=O)c2c(n1C)NC(=O)CC2c1ccccc1OC(C)C (stereo unspecified) 5.81% [at 9.22 µM]
COc1ccc2c(c1)C(c1cccs1)=NNC(c1cccnc1)=N2 -15% [at 9.22 µM]
COc1ccc(CNC(=O)C2=Cc3cccc(OC)c3OC2)cc1OC 0% [at 9.22 µM]
Cc1[nH]c2ccccc2c1-c1ccc(Cl)nn1 -8.17% [at 9.22 µM]
